Hits are enriched below; roughly 12% of the tested compounds scored in any of these assays.
G9a inh: blocks human histone lysine methyltransferase G9a; 8.8% of 350,000 active; Q96KQ7; Potency, µM (top dose mostly 102 µM), for inactives: at the highest dose activity, negative = inhibition, hits mostly inhibitors; G9a H3K9 monomethylation, AlphaScreen, 2 h; note: % is set by controls: 0 for no effect and ±100 for the full control effect; nearly all actives have a fitted effect of over 75% in size
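AlphaScreen read-out: biotin-H3K9 peptide (500 nM) methylation by 20 nM enzyme with 20 uM SAM, 2 h at room temperature after 15 min compound preincubation; anti-monomethyl H3K9 antibody plus donor/acceptor beads, 10 min dark.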
BAZ2B inh: BAZ2B (human) inhibition; AlphaScreen BAZ2B-H3K14Ac peptide displacement; AID 504333; 4.4% of 360,000 active; Potency, µM (titrated, usually from 114 µM), for the others: at the highest dose activity change, negative = inhibition, most hits filed as inhibitors; note: % is set by controls: 0 for no effect and ±100 for the full control effect; nearly all actives have a fitted effect of over 60% in size
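Compounds, titrated to a top concentration of 110 uM, were incubated 30 min at room temperature with preformed BAZ2B/acetyl-K14 H3 peptide complex (50 nM each). Proximity signal was measured by AlphaScreen after 20 min with beads.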
PLK1 PBD inh: blocks phosphopeptide binding to human PLK1 polo-box domain; P53350; Plk1 PBD binding of FITC phosphopeptide, fluorescence polarization; Potency, µM, for inactives: max response, negative = inhibition, hits mostly inhibitors; 2.8% of 360,000 active; note: series mostly up to about 57 µM; % is set by controls: 0 for no effect and ±100 for the full control effect; nearly all actives have a fitted effect of over 65% in size
Target sequence (P53350 whole entry, looked up, the tested form may be a part): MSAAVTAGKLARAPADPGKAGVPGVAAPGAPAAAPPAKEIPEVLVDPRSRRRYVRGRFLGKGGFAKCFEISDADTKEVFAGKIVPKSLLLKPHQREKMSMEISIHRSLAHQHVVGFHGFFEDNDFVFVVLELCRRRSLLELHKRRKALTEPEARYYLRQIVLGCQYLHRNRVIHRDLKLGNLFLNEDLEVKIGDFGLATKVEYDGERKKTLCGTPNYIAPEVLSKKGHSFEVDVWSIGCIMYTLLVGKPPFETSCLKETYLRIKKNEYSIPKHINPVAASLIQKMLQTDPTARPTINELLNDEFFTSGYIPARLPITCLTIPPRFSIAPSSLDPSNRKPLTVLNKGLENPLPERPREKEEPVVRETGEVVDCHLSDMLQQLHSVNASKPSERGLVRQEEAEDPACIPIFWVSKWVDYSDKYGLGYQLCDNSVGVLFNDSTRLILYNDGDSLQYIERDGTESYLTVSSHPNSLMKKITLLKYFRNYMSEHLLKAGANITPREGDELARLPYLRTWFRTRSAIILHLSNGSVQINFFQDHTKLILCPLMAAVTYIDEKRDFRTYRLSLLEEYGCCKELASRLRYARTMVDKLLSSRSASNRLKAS
JMJD2A Tudor: blocks the human JMJD2A Tudor domain. 4.4% of 390,000 active. Potency, µM (doses to about 114 µM), for the others: top-dose activity change, negative = inhibition, actives largely listed as inhibitors. AlphaScreen JMJD2A-Tudor / H3K4me3 peptide binding. O75164. AID 504339; note: % is set by controls: 0 for no effect and ±100 for the full control effect; nearly all actives have a fitted effect of over 50% in size
HP1b chromo inh: inhibitors of HP1-beta chromodomain binding to methylated histone tails | AlphaScreen HP1-beta / biotin-H3K9me3 peptide binding | P83916 | Potency, µM (top dose mostly 114 µM), for the others: top-dose activity change, negative = inhibition, hits mostly inhibitors | 0.56% of 390,000 active; note: nearly all actives have a fitted effect of over 70% in size
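AlphaScreen: HP1-beta (50 nM) preformed 30 min with biotin-H3(1-18)K9me3 peptide (50 nM) in PBS pH 7.4, 0.01% Tween-20. Compound added for 30 min at RT, then streptavidin donor/nickel chelate acceptor beads (10 ug/mL) for 30 min.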
Sfp PPTase inh: Sfp phosphopantetheinyl transferase inhibition; Q9F4F7; Biochemical Sfp PPTase activity, qHTS; Potency, µM, for inactives: largest response in the series, negative = inhibition, usual class: inhibitors; 3.5% of 310,000 active; AID 1490;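 note: the enzyme is Sfp with the accession as filed and its product quenches rhodamine fluorescence; 0% = enzyme reaction without inhibitor and -100% = no enzyme wells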
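Buffer: 50 mM Hepes-Na pH 7.6, 10 mM MgCl2, 0.01% Nonidet P-40, 0.01% BSA. Enzyme 15 nM, pre-exposed to compound 15 min; substrates then added and fluorescence change tracked over 30 min.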
Active calls of the source: *; ? = inconclusive; . = not tested or not shown; ! = not confirmed by another sample; [ ] = another dose, or the depositor's remark. Calls come from the whole dose curve; as a rule, active = well fitted curve in the direction sought with a large enough effect; inconclusive = small, poorly fitted or top-dose-only effect, or another doubt; inactive = no such curve, though single readings can be large; an effect the other way counts as inactive or inconclusive. Potency is the fitted concentration of half-maximal effect.

SMILES | G9a inh | BAZ2B inh | PLK1 PBD inh | JMJD2A Tudor | HP1b chromo inh | Sfp PPTase inh
Cc1ccc(C(=O)Nc2ccc3oc(-c4cccnc4)nc3c2)c(Cl)c1 | ? | 0% | . | -9% | 9% | .
COC(=O)c1ccc(-n2c(C)cc(C(=O)CSc3ccc(NC(C)=O)cc3)c2C)cc1 | ? | ? | 13µM* | ? | -24% | -15%
CCC1Nc2ncnc(N3CCOCC3)c2N(Cc2ccc(OC)cc2)C1=O (centres undefined) | . | . | 27µM* | 56µM* | 29% | .
Cc1cc2c(ncn2C)c(NS(=O)(=O)c2ccccc2Cl)c1C | ? | 6% | -10% | -23% | 5% | -9%
Cc1ccc(NC(=O)C2CCN(C(=O)[C@@H]3Cc4ccccc4CN3)CC2)cc1 | 56µM* | -11% | -14% | -8% | 45% | 2%
Cc1ccc(Cn2c(C)c(CNCC(C)c3ccccc3)c(C(=O)O)c2C)cc1 (centres undefined) | -4%[59 µM] | ? | . | -31% | 10% | .
COc1ccc(NS(=O)(=O)c2cc(NC(=O)/C=C/c3cc(OC)ccc3OC)ccc2N2CCCCC2)cc1 | 6%[59 µM] | -31% | 0% | -12% | 29% | 26%
Nc1nc2ccccc2n1Cc1ccc(Cl)c(Cl)c1 | . | -4% | 2% | -19% | 35% | -26%
N#CC1(NC(=O)CSc2n[nH]c(-c3ccccc3)n2)CCCCC1 | 8.9µM* | -3% | -6% | -10% | 32% | .
CSc1ccccc1C(=O)Nc1cc2c(cc1C(=O)O)OCCCO2 | 2.8µM* | -27% | 30µM* | 22µM* | 1% | 4%
CN(Cc1ccccc1)C(=C(Cl)Cl)/C(=C1/NCCN1C)[N+](=O)[O-] | 50µM* | -33% | 0% | -4% | 28% | 21%
CC(=O)Nc1ccc(S(=O)(=O)NCC(C)NS(=O)(=O)c2ccc(NC(C)=O)cc2)cc1 (centres undefined) | -9%[12.7 µM] | -7% | 2% | -19% | 46% | -3%
NC(N)=N/N=C/c1ccc(OCc2ccccc2Cl)cc1 | 23%[59 µM] | -10% | -6% | ? | -15% | 50µM*
COc1ccc(-c2nnc(SCc3ccccn3)n2C)cc1 | 12%[59 µM] | -3% | 30µM* | -11%[11.4 µM] | -7% | 14%
O=C(O)c1ccc(NC(CSCc2ccccc2F)C(=O)O)c([N+](=O)[O-])c1 (centres undefined) | ? | -14% | -1% | 32µM* | 1% | -3%
CCCCOCC1CN(c2ccccc2)C(=O)CS1 (centres undefined) | -1%[59 µM] | -9% | -13% | -11% | 29% | 3%
CC(C)ON([C@@H](C(=O)NO)C(C)C)S(=O)(=O)c1ccc(-c2ccccc2)cc1 | 0%[59 µM] | . | . | . | . | .
O=C1N(Cc2ccccc2)c2ccc(Br)cc2[C@]12C[C@H](O)CO2 | . | . | 2% | . | . | .
COC(=O)C1=C(C)Nc2ccc(C)cc2S1 | 40µM* | 40µM* | ? | 79µM* | ? | ?
Cc1ccc(C(OCC(O)CN2CCCCC2)c2ccccc2)cc1 (centres undefined) | -1% | 0% | 3% | -5% | 28% | -8%
O=C(CN1CCOCC1)NNC(=S)Nc1ccc(Cl)cc1 | 40µM* | ? | 0% | -13% | 31% | 16%
CCCn1c(=O)n(C)c(=O)c2c(SCC(=O)NCc3ccco3)nc(C3CC3)nc21 | 9% | -26% | -25% | 79µM* | 9% | -2%
CCNC(=O)N1c2ccc(OC)cc2C(C)=CC1(C)C | 50µM* | ? | -9% | -31% | -3% | -18%
COC(=O)/C(=C/c1c[nH]c2ccccc12)[N+](=O)[O-] | ? | 36% | 2.4µM* | -20% | 26% | -22%
O=C(CN(Cc1ccc2c(c1)OCO2)C(=O)CSc1nc2ccccc2o1)NC1CCCCC1 | -5%[2.33 µM] | 12% | -2% | -8% | 26% | 79µM*
SMILES | G9a inh | BAZ2B inh | PLK1 PBD inh | JMJD2A Tudor | HP1b chromo inh | Sfp PPTase inh
Cc1onc(-c2c(F)cccc2Cl)c1C(=O)Nc1sc2c(c1C(N)=O)CCC2 | 50µM* | 2% | -6% | -9% | 3% | -7%
O=C(Cn1nnc2ccccc2c1=O)NCc1ccco1 | ? | -32% | -5% | -24% | -1% | 10%
COc1ccc(C(=O)C[n+]2cccc(C)c2)cc1 | 71µM* | 11% | -1% | -17% | 16% | -9%
O=C1O[C@H]([C@@H](O)CO)C(O)=C1O | 13µM*! | 1% | -10% | -16% | 47% | 1%
CN/N=C(\Cc1nc2ccccc2[nH]1)c1ccc([N+](=O)[O-])cc1 | ? | ? | -11% | ? | 2% | 22µM*
O=C1Nc2ccccc2S/C1=C/NCc1ccccc1Cl | 32µM* | ? | -17% | 50µM* | -24% | 56µM*
CCOC(=O)c1cc(S(=O)(=O)N2CCN(c3cc(C)ccc3C)CC2)[nH]n1 | 4µM* | 50µM* | . | -33% | -4%[57 µM] | .
O=C(COc1ccc(Cl)cc1Cl)NC(=S)N1CCCc2ccccc21 | 10µM* | 79µM* | 27µM* | 40µM* | ? | 56µM*
C[C@@H](NC(=O)[C@@H]1Cc2ccccc2CN1C(=O)OC(C)(C)C)C(=O)NC1CCCC1 | 14% | -16% | 30µM* | -27% | 3% | 5%
O=C(Nc1cccc(Cl)c1)c1cc(S(=O)(=O)N2CCCc3ccccc32)ccc1F | 9%[59 µM] | 15% | . | -2% | 12% | .
CCOC(=O)C1CCN(Cc2cn3c(-c4ccc(OC)cc4)nnc3s2)CC1 | 13µM* | ? | . | -24% | 3%[57 µM] | .
CCc1c(-c2ccccc2)nc2ccccc2c1C(=O)NC(C)c1ccccc1 (centres undefined) | 1%[59 µM] | -2% | . | -15% | 20% | .
Cc1ccc(S(=O)(=O)NC(=O)COc2ccccc2C(N)=O)cc1 | -23%[59 µM] | -27% | -7% | -10% | 7% | 19%
CCOC(=O)c1sc(NC(=O)CCN2CCN(C)CC2)c(C(=O)OCC)c1C | 23%[12.7 µM] | ? | -2% | -27% | 3% | 20%
CC1CCN(c2ccc(/C=N\Nc3nncn3N)cc2[N+](=O)[O-])CC1 | ? | ? | -3% | ? | -35% | 79µM*
COc1cccc(CN2CCN(Cc3cc(OC)c(OC)c(OC)c3)CC2)c1OC | 2.8µM* | 56µM* | -7% | 7.9µM* | ? | -20%
N#CC1=C(N)N(c2ccccc2C#N)C2=C(C(=O)CCC2)C1c1ccsc1 (centres undefined) | ? | 56µM* | 1% | -33% | 10% | 1%
Cc1ccc(C2NC(=O)c3sc(=S)n(-c4ccccc4)c3N2)cc1 (centres undefined) | ? | -12% | -14% | -11% | 34% | 40µM*
COc1ccc2c(c1)c(=O)oc1cc(OCC(=O)N3CCC(C)CC3)ccc12 | 8.9µM* | ? | -29% | 50µM* | -45% | -5%
O=C(COc1ccc(Cl)cc1)NCCNC(=O)c1ccccn1 | 17% | 0% | -14% | -8% | 7% | 17%
CCOc1ccc(C(=O)Nc2nc(-c3ccc(Br)cc3)ns2)cc1 | 8%[59 µM] | 1% | . | -1% | 66% | .

Assay outcomes: PubChem, National Center for Advancing Translational Sciences (NCATS)
